Test results taken from PubChem BioAssay (NCATS).
Inconclusive results are not listed. A number with no mark means an inactive call. Calls of active or inactive are those of the source. Unless noted, calls follow the shape of the dose curve; as a rule, active = well fitted curve in the direction sought with a large enough effect; inconclusive = small, poorly fitted or top-dose-only effect, or another doubt; inactive = no such curve, though single readings can be large; an effect the other way counts as inactive or inconclusive.

System: not listed separately
Experiment: Validation screen for inhibitors of Lassa infection (AID 463096; calls by dose curve; also: potency is read from the fitted curve at half-maximal effect; as to activity change, negative = inhibition: % is scaled to controls: 0 for no effect and ±100 for the full control effect)
Settings: Lassa virus infection, cell-based; series mostly up to 46.1 µM; activity change, negative = inhibition: at the top concentration

Row | SMILES | activity change, negative = inhibition | Potency
1 | CCN(CCCl)Cc1ccccc1Br | 7.06% | –
2 | C=CCN1C[C@@H](C)N([C@H](c2ccc(C(=O)N(CC)CC)cc2)c2cccc(OC)c2)C[C@@H]1C | -25.4% | –
3 | CC(N)c1cccc(Cl)c1Cl (configuration not stated) | 10.6% | –
4 | CCCn1c(=O)c2[nH]c(C3CCCC3)nc2n(CCCOC(=O)c2ccc(S(=O)(=O)F)cc2)c1=O | 13.7% | –
5 | COc1ccc2c(c1)/C(=C/c1cnc[nH]1)C(=O)N2 | -26.6% | –
6 | NC(N)=Nc1ccc2[nH]c3c(c2c1)C[C@@]1(O)[C@H]2Cc4ccc(O)c5c4[C@@]1(CCN2CC1CC1)[C@H]3O5 | – | 0.891 µM (active)
7 | NC(=O)CI | -12.4% | –
8 | CCS(=O)(=O)Nc1cccc(C(=C2CCCCC2)c2cnc[nH]2)c1 | -1.69% | –
9 | CC(C)(C)c1cc(C=C(C#N)C#N)cc(C(C)(C)C)c1O | – | 2.51 µM (active)

System: not listed separately
Experiment: Validation screen for small molecules that induce DNA re-replication in MCF 10A normal breast cells (AID 463097); also: nearly all actives have a fitted effect of over 60% in size; also: potency is read from the fitted curve at half-maximal effect; as to re-replication induction: 0% is about no effect
Settings: MCF 10A cells, DNA re-replication phenotype imaging; series mostly up to 46.1 µM; re-replication induction: at the top concentration
How it was run: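 MCF 10A cells exposed to compound 48 hr at 37 C, 5% CO2, then Hoechst-stained 40 min. Laser-scanning imaging of nuclear DNA content (405 nm ex, 500-530 nm em); re-replication scored as rise in nuclei with elevated fluorescence intensity.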

Row | SMILES | re-replication induction | Potency
10 | CCN(CCCl)Cc1ccccc1Br | -2.1% | –
11 | C=CCN1C[C@@H](C)N([C@H](c2ccc(C(=O)N(CC)CC)cc2)c2cccc(OC)c2)C[C@@H]1C | -2.59% | –
12 | CC(N)c1cccc(Cl)c1Cl (configuration not stated) | 2.05% | –
13 | C=CCN1CC[C@]23c4c5ccc(O)c4O[C@@H]2/C(=N/N=C2\CC[C@@]4(O)C6Cc7ccc(O)c8c7[C@@]4(CCN6CC=C)[C@@H]2O8)CC[C@@]3(O)C1C5 | – | 15.8 µM (active)
14 | C[N+]1(C)C2CCC1CC(OC(=O)c1c[nH]c3ccccc13)C2 (configuration not stated) | – | 14.1 µM (active)
15 | NC(Cc1cc(O)c(O)cc1O)C(=O)O (configuration not stated) | -0.119% | –
16 | Ic1ccccc1CNC1C2CCN(CC2)C1C(c1ccccc1)c1ccccc1 (configuration not stated) | – | 17.8 µM (active)
17 | CCS(=O)(=O)Nc1cccc(C(=C2CCCCC2)c2cnc[nH]2)c1 | 4.95% | –
18 | CC(C)(C)c1cc(C=C(C#N)C#N)cc(C(C)(C)C)c1O | – | 0.158 µM (active)

Target: Ubiquitin carboxyl-terminal hydrolase 2 (Homo sapiens) (UniProt O75604)
Sequence (O75604 whole entry, looked up): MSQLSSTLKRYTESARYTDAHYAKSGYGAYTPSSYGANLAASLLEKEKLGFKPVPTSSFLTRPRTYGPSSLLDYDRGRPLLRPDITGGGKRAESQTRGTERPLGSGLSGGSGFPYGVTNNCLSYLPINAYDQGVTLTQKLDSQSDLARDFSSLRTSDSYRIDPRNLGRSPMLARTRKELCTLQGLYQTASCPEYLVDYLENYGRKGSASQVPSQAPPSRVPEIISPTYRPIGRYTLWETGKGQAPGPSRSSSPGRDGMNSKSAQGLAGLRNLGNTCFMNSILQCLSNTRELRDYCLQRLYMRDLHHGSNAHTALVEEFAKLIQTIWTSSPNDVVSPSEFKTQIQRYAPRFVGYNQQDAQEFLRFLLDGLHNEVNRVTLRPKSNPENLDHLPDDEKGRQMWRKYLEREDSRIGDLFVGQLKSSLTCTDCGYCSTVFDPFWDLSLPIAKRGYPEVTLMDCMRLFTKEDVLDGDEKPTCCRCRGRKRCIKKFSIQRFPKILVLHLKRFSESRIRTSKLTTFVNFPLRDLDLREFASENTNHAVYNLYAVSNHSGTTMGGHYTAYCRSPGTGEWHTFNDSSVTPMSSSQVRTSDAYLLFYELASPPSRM
Experiment: qHTS Validation Assay for Inhibitors of Ubiquitin-specific Protease USP2a Using CHOP2 as the Reporter (AID 463106);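 also: plate controls were DMSO for no effect and full inhibition by NEM for full effect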
Settings: USP2a cleavage of CHOP2 reporter, enzymatic; series mostly up to 38.3 µM; activity, negative = inhibition: at the top concentration
How it was run: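 Fluorescence read-out at Ex 485nm/Em 531nm after 60min RT, following addition of 25nM Ub-CHOP2 plus 25nM reporter substrate to USP2 core (10nM) pretreated 30min with compound. Data normalized to NEM full inhibition; concentration-response curves fitted.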

Row | SMILES | activity, negative = inhibition
19 | N#CCCN | 0.712%
20 | N#C/C(=C/c1ccc(O)c(O)c1)C(N)=S | -6.15%
21 | N=C(N)c1ccc(CS(=O)(=O)F)cc1 | 0.783%
22 | CCCN1CCc2cccc3c2[C@H]1Cc1ccc(O)c(O)c1-3 | -0.448%
23 | COc1ccc2c(c1)c(CCN1CCOCC1)c(C)n2C(=O)c1cccc(Cl)c1Cl | -12.8%
24 | CC(=O)c1c(O)c(C)c(O)c(Cc2c(O)c3c(c(C(=O)/C=C/c4ccccc4)c2O)OC(C)(C)C=C3)c1O | -19.8%
25 | CC(N)c1cccc(Cl)c1Cl (configuration not stated) | -0.874%
26 | C=CCN1CCc2cccc3c2[C@H]1Cc1ccc(O)c(O)c1-3 | -2.57%
27 | C[N+]1(C)CCc2cc3c(cc2[C@H]1[C@@H]1OC(=O)c2c1ccc1c2OCO1)OCO3 | 0.42%
28 | CN1CCc2cc(O)cc3c2[C@H]1Cc1ccc(O)c(O)c1-3 | 3.15%
29 | COc1ccc2c(c1O)-c1cccc3c1[C@@H](C2)N(C)CC3 | -0.513%
30 | COc1ccc2c(c1)/C(=C/c1cnc[nH]1)C(=O)N2 | 1.28%
31 | CCCN1CCC[C@@H](c2cccc(O)c2)C1 | -1.99%
32 | CCCC[N+]1(C)C2CC(OC(=O)[C@H](CO)c3ccccc3)CC1C1OC12 (some centres not stated) | 0.209%
33 | CC(=O)OCC1=C(C(=O)O)N2C(=O)[C@@H](NC(=O)CCC[C@@H](N)C(=O)O)[C@H]2SC1 | 1.27%
34 | C[N+]1(C)C2CCC1CC(OC(=O)c1c[nH]c3ccccc13)C2 (configuration not stated) | -0.0071%
35 | CCCN1CCc2cc(O)cc3c2[C@H]1Cc1ccc(O)c(O)c1-3 | 5.98%
36 | NC(N)=Nc1ccc2[nH]c3c(c2c1)C[C@@]1(O)[C@H]2Cc4ccc(O)c5c4[C@@]1(CCN2CC1CC1)[C@H]3O5 | -2.58%
37 | Cc1cc([C@@H]2CCCN2C)on1 | 5.12%
38 | Ic1ccccc1CNC1C2CCN(CC2)C1C(c1ccccc1)c1ccccc1 (configuration not stated) | 0.692%
39 | CC(C)(O)[C@@H]1C2OC(=O)[C@@H]1[C@]1(O)C[C@H]3O[C@]34C(=O)O[C@H]2[C@]14C (tested in a mixture with another compound) | -1.23%
40 | CC(C)[C@@]1(NC(=O)[C@@H]2C[C@@H]3c4cccc5[nH]cc(c45)C[C@H]3N(C)C2)O[C@@]2(O)[C@@H]3CCCN3C(=O)[C@H](Cc3ccccc3)N2C1=O | -3.61%
41 | NC(=O)CI | -3.31%
42 | C=CCN(C1=NCCN1)c1c(Cl)cccc1Cl | 1.99%
43 | CN1CC[C@@]2(C)c3cc(OC(=O)Nc4ccccc4)ccc3N(C)[C@@H]12 | 3.06%
44 | CCCCCCC(C)(C)c1ccc([C@@H]2C[C@H](O)CC[C@H]2CCCO)c(O)c1 | -12.9%
45 | CCNC(=O)[C@H]1O[C@@H](n2cnc3c(N)ncnc32)[C@H](O)[C@@H]1O | 1.14%
46 | N[C@@H](Cn1ccc(=O)[nH]c1=O)C(=O)O | 0.0873%
47 | O=[N+]([O-])/C=C/c1ccc2c(c1)OCO2 | 2.38%
